Protection from H2O2 cell death data for 53 molecules are collected here from PubChem BioAssay AID588492 (Sanford-Burnham Center for Chemical Genomics, 2011).

Among all 360,000 compounds or so, about 2,300 (0.64%) were called active. The full list was thinned out, with actives kept by preference. Values without a mark were called inactive.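 How the source made its calls: active means compounds giving at least 50% protection of heart cells from peroxide-induced death in the single-dose screen, raw or plate-pattern-corrected value; inactive means the rest.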

A short description of this experiment: cardioprotection against H2O2-induced cell death, primary screen, uHTS, H9c2 cells, ATPLite luminescence (AID 588492).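 Further: 0% = DMSO wells with peroxide and 100% = DMSO wells without peroxide.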 As to conditions: H9c2 cardiomyocytes, H2O2 injury protection, 2 h, at 20 µM, active compounds read high. In general terms: Cellular ATP, detected with luciferase, serves as a proxy for viable cell number.
Turning to `CCCC(=O)Nc1ccc2c(c1)nc1n2CCSC1`, the protection from H2O2 cell death is -7.4%.
On to `CC1(C)OC(=O)C2=C(CC(c3ccccc3)OC2CCc2ccccc2)O1` (stereo not drawn), for which the protection from H2O2 cell death is -19.2%.
As for `O=C(OCc1nnc(-c2ccccc2)o1)c1cc(=O)[nH]c2ccccc12`, the protection from H2O2 cell death is 3.9%.
For the molecule `CC(C(=O)Nc1ccc(S(=O)(=O)N2CCCC2)cc1)N(C)Cc1ccc(F)cc1` (stereo not drawn), the protection from H2O2 cell death is 0.3%.
For `CCOCCCNC(=O)C(NC(=O)c1ccc(=O)[nH]c1)c1ccc(Cl)cc1` (stereo not drawn), the protection from H2O2 cell death is -7.9%.
As to `COC(=O)c1ccc(Nc2ncnc3sccc23)cc1`, the protection from H2O2 cell death was 5.6%.
The same measure for `CCOc1cc(-c2cc(-c3ccc(NC(C)=O)cc3)nc(N)c2C#N)ccc1O`: 65.8% (active); for `COc1ccc(S(=O)(=O)NCCc2cc3ccc(C)c(C)c3[nH]c2=O)cc1`: -9.7%; for `Cc1cc(=O)oc2c(C)c(OCC(=O)NCCc3ccc(S(N)(=O)=O)cc3)ccc12`: -0.5%.
The result for `O=c1[nH]nc(Cc2ccccn2)c2ccccc12` reads 84.4% (active); that for `O=C(CNS(=O)(=O)c1ccc2c(c1)OCCCO2)N1CCN(c2ccc(F)cc2)CC1`, -3.7%.
On to `CSc1nc(-c2ccccc2)nc(C(Cl)Cl)n1`, for which the protection from H2O2 cell death is -2.9%.
On to `COc1cccc(-c2ccc(SCC(=O)N3CCN(c4ccccc4)CC3)nn2)c1`, for which the protection from H2O2 cell death is 53.9% (active).
Take `COc1ccc(S(=O)(=O)N(CC(=O)N/N=C/c2ccc(C(=O)O)cc2)Cc2ccccc2)cc1OC`: the protection from H2O2 cell death is -0.7%.
The result for `O=C(N/N=C/c1ccccc1O)/C(=C/c1ccccc1)CCO` reads 35.8%; that for `COc1ccccc1C(=O)NC(CCSC)C(=O)NNC(=O)c1ccccc1C` (stereo not drawn), 4.9%; that for `CCOC(=O)Cc1csc(SCc2cc(=O)oc3cc(O)ccc23)n1`, 55.7% (active).
Take `O=C(CN1C(=O)c2cccnc2Oc2ccc(Cl)cc21)Nc1ccc(F)cc1`: the protection from H2O2 cell death is 21.7%.
The result for `CN1CCN(c2ccc(CNS(=O)(=O)c3cccc(F)c3)cc2)CC1` reads 7.1%.
For `O=C(NCc1ccco1)c1cc(-c2cccnc2)nc2ccc(Cl)cc12`, the protection from H2O2 cell death is 74% (active).
Consider `c1ccc(Cc2nn3c(Cn4cnc5ccccc54)nnc3s2)cc1`, for which the protection from H2O2 cell death is -4.9%.
Regarding `Cc1cccc(N(C(=O)c2csnn2)C(C(=O)NCc2ccccc2)c2ccncc2)c1` (stereo not drawn), the protection from H2O2 cell death was 2.2%.
The same measure for `COc1ccc(CCn2c(=N)c(C(=O)NCC3CCCO3)cc3c(=O)n4cccc(C)c4nc32)cc1OC` (stereo not drawn): 59.6% (active); for `COc1ccc(CSc2nnnn2-c2ccc(O)cc2)cc1F`: -8.7%.
In the case of `Cc1cc(C)nc(Nc2n[nH]c(-c3ccccc3N)n2)n1`, the protection from H2O2 cell death was -9.5%.
Consider `O=C(Cc1ccccc1)N/N=C/c1ccc(Cl)cc1Cl`, for which the protection from H2O2 cell death is -15.4%.
Turning to `CCOC(=O)c1sc(NC(=O)C2CSC3(C)CCC(=O)N23)nc1C` (stereo not drawn), the protection from H2O2 cell death is 4%.
Take `Cc1ccc2c(CSc3nncs3)cc(=O)oc2c1`: the protection from H2O2 cell death was -3.2%.
Take `CC(=O)c1cccc(-c2cnc3c(NC=O)cc(-c4cccc(C(=O)N(C)C)c4)cn23)c1`: the protection from H2O2 cell death is 73.1% (active).
Take `CCCc1nc2ccccc2c(C(=O)OCc2nnc(-c3cc(OC)c(OC)c(OC)c3)o2)c1CC`: the protection from H2O2 cell death is 64.8% (active).
As to `CN(C)CCN1CCN(c2cc(-c3cccc(Cl)c3)nc3ccnn23)CC1`, the protection from H2O2 cell death was 19.8%.
With `Oc1c(C(c2ccccn2)N2CCOCC2)ccc2cccnc12` (stereo not drawn), the protection from H2O2 cell death was 64.9% (active).
In the case of `Cc1c(C(=O)Nc2cccc(S(=O)(=O)N3CCOCC3)c2)oc2ccccc12`, the protection from H2O2 cell death was 4.3%.
On to `O=C1N[C@@H](c2ccccc2)COC(=O)[C@H](Cc2ccc(F)cc2)C/C=C\C[C@@H]1CC(=O)N(CCO)Cc1ccccc1`, for which the protection from H2O2 cell death was 8.2%.
As for `CCN(CC(=O)NC(C)C)C(=O)CCNC(=O)c1ccc(Cl)cc1`, the protection from H2O2 cell death was -0.7%.
On to `CC(C)(C)OC(=O)C[C@@H]1C/C=C\C[C@@H](CC(=O)N[C@H](CO)Cc2ccccc2)C(=O)NC[C@@H](c2ccccc2)OC1=O`, for which the protection from H2O2 cell death was 51.6% (active).
Regarding `Cc1cc(C)c2nc(N3CCC(C(=O)NCCN4CCOCC4)CC3)sc2c1`, the protection from H2O2 cell death is -1.3%.
For `Cc1ccccc1N(C(=O)CNC(=O)c1cccs1)C(C(=O)NC1CCCC1)c1ccncc1` (stereo not drawn), the protection from H2O2 cell death is 1.9%.
For `Cc1nc(NC(=O)c2ccc3c(c2)OCCO3)ccc1Br`, the protection from H2O2 cell death is -4.4%.
Take `O=C(CSc1c2c(nc3ccc(Cl)cc13)CCCC2)NCc1ccco1`: the protection from H2O2 cell death is 5.3%.
As to `CC(C)c1c(C(=O)N/N=C/c2ccccc2C(=O)O)nnn1-c1nonc1N`, the protection from H2O2 cell death was 5.1%.
The same measure for `COC(=O)C1=C(C)NC2=C(C(=O)c3ccccc32)C1c1ccc(-c2ccc(C(=O)O)cc2)o1` (stereo not drawn): 60.9% (active); for `COc1ccc(CCNc2cc(C)nc3c(-c4ccc(Cl)cc4)c(C)nn23)cc1OC`: 0.4%; for `COc1ccc(C(O)c2nc(-c3ccc4c(c3)OCO4)cs2)cc1` (stereo not drawn): -5.3%.
As to `COc1ccc2[nH]c(=O)c(CN(CC3CCCO3)C(=O)Nc3ccccc3)cc2c1` (stereo not drawn), the protection from H2O2 cell death was 11.7%.
Regarding `O=c1c2ccccc2ncn1/N=C/c1ccccc1`, the protection from H2O2 cell death is -10.6%.
Take `COc1ccc(-n2c(SCC(=O)OC(C)C)nnc2-c2ccccn2)cc1`: the protection from H2O2 cell death was 4%.
Turning to `COc1ccc(CNC(=O)c2ccc(NS(=O)(=O)c3ccc4[nH]c(=O)[nH]c4c3)cc2)cc1OC`, the protection from H2O2 cell death is 0.1%.
`O=C(COc1nsnc1N1CCOCC1)Nc1ccccc1Cl`: the protection from H2O2 cell death was 1.1%.
For the molecule `COc1cc2[nH]c(O)c(C=O)c2cc1OC`, the protection from H2O2 cell death was 4.5%.
For the molecule `CCN(CC)c1ccc(S(=O)(=O)N2CCCCC2)cc1NC(=O)C1=COCCO1`, the protection from H2O2 cell death was -3.5%.
`Cc1cc2c(cc1S(=O)(=O)CCC(=O)NCc1ccccc1)OCC(=O)N2`: the protection from H2O2 cell death was 2.9%.
Regarding `N#Cc1ccccc1NC(=O)c1cccc(COc2ccc(Cl)cc2Cl)c1`, the protection from H2O2 cell death is -3.6%.
